Test results as given in article PMC9574860, “Chemical Toolkit for PARK7: Potent, Selective, and High-Throughput” (Journal of Medicinal Chemistry, 2022).
About 400 (5.1%) of roughly 7,900 compounds showed an effect of 50% or more. This excerpt belongs to a sample that is enriched for strong results.

What follows are molecules tested against Parkinson's disease protein 7 (PARK7/DJ1) (human, UniProt Q99497) (assay: primary screen, percent inhibition; read as competition with a fluorescent probe by fluorescence polarization; higher = more effect of the substance). Conditions: 100 µM.
Procedure, shortened: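 Fluorescence-polarization probe displacement (JYQ-107, 20 nM final, 2 h) after 2 h preincubation of PARK7 (0.2 μM final) with each fragment at 100 μM final. Read-out ex/em 480/520 nm; remaining activity derived from FP signal loss relative to reference controls.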

Chain of Parkinson's disease protein 7 (PARK7/DJ1) (Q99497 whole entry, looked up, the tested form may be a part): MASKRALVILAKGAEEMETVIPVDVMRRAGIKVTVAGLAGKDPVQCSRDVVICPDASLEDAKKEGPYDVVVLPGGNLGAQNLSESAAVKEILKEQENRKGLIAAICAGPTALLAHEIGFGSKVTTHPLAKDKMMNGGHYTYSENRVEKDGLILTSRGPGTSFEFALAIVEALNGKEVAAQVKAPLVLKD

Q: Which Inhibition % does the source give for `O=S(=O)(F)c1ccc(Cl)c(S(=O)(=O)F)c1` here?
A: -3.28%

Q: Which Inhibition % does the source give for `CC1(CO)CCCC1Nc1ccc(C#N)nc1` (centres unmarked) here?
A: 6.61%

Q: Which Inhibition % does the source give for `C=CC(=O)N1CCCC(n2ccc(C(=O)NC)n2)C1` (centres unmarked) here?
A: 8.31%

Q: With `CS(=O)(=O)c1ccc(OCCCl)cc1` as the molecule, how does the Inhibition % read?
A: 4.09%

Q: For `N#CSc1ccc(NC(=O)CCl)c(Cl)c1`, which Inhibition % is on record?
A: 55.8%

Q: How did the Inhibition % turn out when `C=CC(=O)N1CCC(c2cccc(C(F)(F)F)c2)C1` (centres unmarked) was run?
A: 10.4%

Q: Which Inhibition % does the source give for `O=C(CCl)NCc1ccc(-c2ccc(Cl)cc2)o1` here?
A: 18.1%

Q: Which Inhibition % does the source give for `O=C(O)Cc1ccc(S(=O)(=O)F)cc1` here?
A: 89.7%

Q: With `O=C1OCCC1N1CCN(c2nccs2)CC1` (centres unmarked) as the molecule, how does the Inhibition % read?
A: 2.57%

Q: Which Inhibition % does the source give for `N#CCCN(C(=O)CCl)c1ccccc1` here?
A: 14.9%

Q: With `COC(=O)c1cc(B2OC(C)(C)C(C)(C)O2)c(C)cn1` as the molecule, how does the Inhibition % read?
A: 4.59%

Q: Which Inhibition % does the source give for `O=C(O)CCN1C(=O)CSC1=O` here?
A: 13%

Q: With `O=C(c1cc(F)cc(F)c1)N1CCCCC1C1OCCO1` (centres unmarked) as the molecule, how does the Inhibition % read?
A: 3.28%

Q: For `C=CC(=O)Nc1ccccc1N1CCNC(=O)C1`, which Inhibition % is on record?
A: 10.7%

Q: With `O=C(CCl)N1CCc2ccccc21` as the molecule, how does the Inhibition % read?
A: -0.66%

Q: With `Cc1ccc(-n2cc(SC(=O)N(C)C)cn2)cc1` as the molecule, how does the Inhibition % read?
A: 6.2%

Q: For `CC1(C)OB(c2ccc(N)c(F)c2)OC1(C)C`, which Inhibition % is on record?
A: 1.59%

Q: How did the Inhibition % turn out when `Oc1ccnc(S)n1` was run?
A: 2.99%

Q: `C=CC(=O)N1CCOC(c2ccccc2)C1` (centres unmarked) was tested. Which Inhibition % did it give?
A: 4.98%

Q: Which Inhibition % does the source give for `NC(=O)CCN(C(=O)CCl)c1ccccc1` here?
A: 67.4%

Q: Which Inhibition % does the source give for `O=C(CCl)Nc1ccc(F)cc1Cl` here?
A: 13.8%

Q: For `N#CC(=Cc1ccc(N)cc1)C(N)=O`, which Inhibition % is on record?
A: 8.09%

Q: For `Cn1nccc1C(=O)CCl`, which Inhibition % is on record?
A: 15.4%

Q: `O=C(CCl)Nc1cc2ccccc2cc1C(=O)O` was tested. Which Inhibition % did it give?
A: 66.3%

Q: `Cl.O=C(CCl)Nc1ccc(CN2CCOCC2)cc1` was tested. Which Inhibition % did it give?
A: 40.1%

Q: With `O=C(CCl)Nc1cc(Cl)ccc1-n1cncn1` as the molecule, how does the Inhibition % read?
A: 11%

Q: For `NC(=O)C1CCCN(S(=O)(=O)C=Cc2ccccc2)C1` (centres unmarked), which Inhibition % is on record?
A: 6.58%

Q: Which Inhibition % does the source give for `O=c1c2ccccc2ccn1CCS(=O)(=O)F` here?
A: 95.1%

Q: For `CCC(C#N)NS(=O)(=O)c1ccc(S(=O)(=O)F)cc1` (centres unmarked), which Inhibition % is on record?
A: 31.6%

Q: Which Inhibition % does the source give for `C=CC(=O)N1CC(C)OC(COC)C1` (centres unmarked) here?
A: 6.19%

Q: `N#CC(=Cc1ccc(N2CCOCC2)cc1)C(N)=O` was tested. Which Inhibition % did it give?
A: 12.7%

Q: For `Sc1ncccc1Cl`, which Inhibition % is on record?
A: 2.79%

Q: How did the Inhibition % turn out when `CC(C)N1CCC(NC(=O)CCl)CC1.Cl` was run?
A: 2.57%

Q: For `CC1(C)NC(=O)N(CCS(=O)(=O)F)C1=O`, which Inhibition % is on record?
A: -4.21%

Q: Which Inhibition % does the source give for `COc1ccc(NC(=O)CCl)cc1Cl` here?
A: 28.1%

Q: With `Cn1c(=O)ccn(CC(=O)Nc2cccc(S(=O)(=O)F)c2)c1=O` as the molecule, how does the Inhibition % read?
A: 99.6%

Q: Which Inhibition % does the source give for `O=C(CCl)Nc1ccc(OC(F)F)cc1` here?
A: 82.8%

Q: For `Cc1nc(C)c(C(=O)CCl)o1`, which Inhibition % is on record?
A: 95.2%

Q: How did the Inhibition % turn out when `CC1(C)OB(c2cnc3ccnn3c2)OC1(C)C` was run?
A: 5.87%

Q: Which Inhibition % does the source give for `Cc1c(C#N)c(S)nc2c1CCC2` here?
A: 15.1%

Q: Which Inhibition % does the source give for `O=C(Nc1ccccc1)NN(C(=O)CCl)c1ccccc1` here?
A: 93.5%

Q: Which Inhibition % does the source give for `Cc1ccc(Cc2cnc(NC(=O)CCl)s2)cc1` here?
A: 7.26%

Q: How did the Inhibition % turn out when `C=CC(=O)NCC1CC(C)OC(C)C1` (centres unmarked) was run?
A: 11.1%

Q: With `C=CC(=O)Nc1cccc(C(=O)O)c1` as the molecule, how does the Inhibition % read?
A: 4.88%

Q: `C#Cc1ccc(S(=O)(=O)F)cc1` was tested. Which Inhibition % did it give?
A: 14.4%

Q: For `O=C(CCl)NCC1Cc2ccccc2O1` (centres unmarked), which Inhibition % is on record?
A: 26.5%

Q: Which Inhibition % does the source give for `O=S(=O)(F)c1cccnc1` here?
A: 17.7%

Q: `Cc1nonc1C(=O)CCl` was tested. Which Inhibition % did it give?
A: 97.9%

Q: With `Cc1cc(C(=O)CCl)c(C)n1C1CCS(=O)(=O)C1` (centres unmarked) as the molecule, how does the Inhibition % read?
A: 35.7%

Q: With `O=C(O)c1ccc(CCCl)cc1` as the molecule, how does the Inhibition % read?
A: 8.12%

Q: `O=C(CCl)NC1CCOCC1` was tested. Which Inhibition % did it give?
A: 10.5%

Q: `CN(Cc1ccc(Cl)c(Cl)c1)C(=O)CCl` was tested. Which Inhibition % did it give?
A: 43.3%

Q: How did the Inhibition % turn out when `O=C(CCCl)N1CCc2ccccc21` was run?
A: 3.9%

Q: `CC(C)(C)OC(=O)N1CCOc2cccc(B3OC(C)(C)C(C)(C)O3)c2C1` was tested. Which Inhibition % did it give?
A: 3.79%

Q: How did the Inhibition % turn out when `Cc1cccc(Oc2ccc(NC(=O)CCl)cc2)c1` was run?
A: 81.6%

Q: `Cl.O=C(CCl)N1CCN(Cc2ccccc2)CC1` was tested. Which Inhibition % did it give?
A: 7.64%

Q: `CC(C)CC(=O)NNS(=O)(=O)c1ccc(S(=O)(=O)F)cc1` was tested. Which Inhibition % did it give?
A: 30.6%

Q: How did the Inhibition % turn out when `C=CC(=O)N1C2CCC1CC(CC(F)F)C2` (centres unmarked) was run?
A: 6.6%

Q: `Cc1ccc(F)c(OS(=O)(=O)c2cn[nH]c2C)c1` was tested. Which Inhibition % did it give?
A: 11.7%

Q: For `C=CC(=O)Nc1cccc(C(F)F)c1`, which Inhibition % is on record?
A: 6.09%

Q: With `C=CC(=O)N(Cc1ccccc1)c1cnn(C)c1` as the molecule, how does the Inhibition % read?
A: 29.9%

Q: How did the Inhibition % turn out when `N#Cc1ncccc1O` was run?
A: 23.2%

Q: How did the Inhibition % turn out when `O=C1OCCC1N1CCN(C(=O)c2cccc(F)c2)CC1` (centres unmarked) was run?
A: 8.98%

Q: `COc1ccc(CN(C(=O)CCl)C2CC2)cc1` was tested. Which Inhibition % did it give?
A: 15.6%

Q: With `COc1ccc(NCCS(=O)(=O)F)cc1.Cl` as the molecule, how does the Inhibition % read?
A: 44.4%

Q: `O=C1CC(c2ccccc2)N1` (centres unmarked) was tested. Which Inhibition % did it give?
A: 7.05%

Q: With `C=CS(=O)(=O)c1cccc(C#N)c1` as the molecule, how does the Inhibition % read?
A: 6.17%

Q: With `O=C(CCl)Nc1ccccc1C(=O)Nc1ccc(F)cc1` as the molecule, how does the Inhibition % read?
A: 6.28%

Q: With `O=C(CCl)N1CCCc2ccccc21` as the molecule, how does the Inhibition % read?
A: 69.2%

Q: With `C=CC(=O)N(C)CC1COc2ccccc2O1` (centres unmarked) as the molecule, how does the Inhibition % read?
A: 3.26%

Q: With `O=C(O)C=CC(=O)Nc1ccc2[nH]ncc2c1` as the molecule, how does the Inhibition % read?
A: 77.7%

Q: Which Inhibition % does the source give for `CN(Cc1ccc(N(C)C)cc1)C(=O)CCl.Cl` here?
A: 71.3%

Q: For `O=S(=O)(F)CCSc1nc2ccccc2o1`, which Inhibition % is on record?
A: 70.3%

Q: For `Cc1cc(F)ccc1OS(=O)(=O)c1cnn(C)c1`, which Inhibition % is on record?
A: 9.05%

Q: For `CS(=O)(=O)C(C#N)=Cc1cnn(-c2ccccc2)c1`, which Inhibition % is on record?
A: 10.2%

Q: How did the Inhibition % turn out when `C=CC(=O)N1CCC(N(C)C(=O)N(C)C)C1` (centres unmarked) was run?
A: 28.7%

Q: For `O=C1N(c2ccccc2)C(c2ccco2)C1(F)F` (centres unmarked), which Inhibition % is on record?
A: 3.32%

Q: Which Inhibition % does the source give for `CC(=O)Nc1cccc2c1CCN(C1CC(C)OC1=O)C2` (centres unmarked) here?
A: 1.86%

Q: For `Cc1conc1NS(=O)(=O)c1ccc(S(=O)(=O)F)cc1`, which Inhibition % is on record?
A: 27%

Q: Which Inhibition % does the source give for `Cn1cc(S(=O)(=O)F)c(N)n1` here?
A: 7.95%

Q: Which Inhibition % does the source give for `Cc1csc(NC(=O)CS)n1` here?
A: 71.5%

Q: `COc1ccc2[nH]c(CCCCl)nc2n1.Cl` was tested. Which Inhibition % did it give?
A: 23.2%

Q: For `Cc1ccc(NC(=O)CCl)cc1S(N)(=O)=O`, which Inhibition % is on record?
A: 17.6%

Q: With `O=C(CCl)NCCOc1ccc(Cl)cc1` as the molecule, how does the Inhibition % read?
A: 20.3%

Q: With `Cl.O=C(CCl)Nc1ccc(N2CCCCC2)cc1` as the molecule, how does the Inhibition % read?
A: 89.3%

Q: Which Inhibition % does the source give for `O=C(CCl)NCc1ccc(N2CCOCC2)nc1` here?
A: 15.2%

Q: How did the Inhibition % turn out when `N#Cc1nncn1CC(=O)Nc1ccc(C(F)(F)F)cc1` was run?
A: 26.2%

Q: How did the Inhibition % turn out when `CNC(=O)Nc1ccc(S(=O)(=O)F)cc1` was run?
A: 22.2%

Q: `C=CC(=O)Nc1ccc2nc(C(F)(F)F)oc2c1` was tested. Which Inhibition % did it give?
A: 20.1%

Q: Which Inhibition % does the source give for `C=CC(=O)Nc1ccc2nc(C3CC3)oc2c1` here?
A: 11.6%

Q: For `CC(=O)NCCc1ccc(C(=O)CCl)cc1`, which Inhibition % is on record?
A: 70.8%

Q: How did the Inhibition % turn out when `CS(=O)(=O)Nc1ccc(C(=O)CCl)cc1` was run?
A: 75.1%
